Assay outcomes deposited in PubChem BioAssay by Sanford-Burnham Center for Chemical Genomics.
This is a sample that favours compounds with a hit; in the whole collection about 28% have one here.
CYP2C19 inh = inhibitors of human CYP2C19. AID 778. CYP2C19 Supersomes, luciferin-H EGE luminescence, 30 min. hit rate 21% among 96,000. P33261. inhibition, % at 5 µM;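 active means CYP2C19 inhibition above a set limit at 5 µM in the primary screen, cut at about 50% in these data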
CYP2C9 activ = CYP2C9 (human) activation; P11712; recombinant CYP2C9, luciferin-H conversion, luminescence; active compounds read high; factor 1 = untreated enzyme, 0 = blocked; activation factor at 5 µM; hit rate 1.4% among 96,000;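 active means activation factor of 2 or more for CYP2C9 at a 5 µM dose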
Target sequence (P11712 whole entry, looked up): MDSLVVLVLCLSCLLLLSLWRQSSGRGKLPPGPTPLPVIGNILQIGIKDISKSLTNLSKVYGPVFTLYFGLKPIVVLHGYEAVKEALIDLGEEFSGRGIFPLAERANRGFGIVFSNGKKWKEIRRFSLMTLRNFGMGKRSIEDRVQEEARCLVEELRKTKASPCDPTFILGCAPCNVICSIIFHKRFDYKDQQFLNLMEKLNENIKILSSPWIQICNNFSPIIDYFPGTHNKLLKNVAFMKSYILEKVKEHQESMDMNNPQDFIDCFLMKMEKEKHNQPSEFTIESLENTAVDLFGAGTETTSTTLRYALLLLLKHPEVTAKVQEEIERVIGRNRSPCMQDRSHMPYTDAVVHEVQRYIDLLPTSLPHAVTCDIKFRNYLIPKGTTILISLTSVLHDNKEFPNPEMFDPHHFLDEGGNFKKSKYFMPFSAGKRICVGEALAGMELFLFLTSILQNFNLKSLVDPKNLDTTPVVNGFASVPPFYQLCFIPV
CYP2C9 inh = human CYP2C9 inhibition. P11712. CYP2C9 Supersomes, luciferin-H conversion, luminescence. inhibition, % at 5 µM. hit rate 20% among 96,000. AID 777;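 active means blocking of liver enzyme CYP2C9 beyond about 50% at 5 µM, limit read from the data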
CYP2C19 act = increases human CYP2C19 enzyme activity; P33261; activation factor at 5 µM; recombinant CYP2C19, luciferin-H EGE luminescence; active compounds read high; 0 = fully inhibited enzyme, 1 = untreated enzyme; AID 1025; 96,000 tested, under 10 active;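 active means activation factor of at least 2 at 5 µM in the primary screen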
Pyk2 oligo antag = Pyk2 (human) oligomerization antagonism; Q14289; z-score (the deposit names both 25 µM and 10 µM); hit rate 0.83% among 99,000; Q293 cells, Pyk2 FERM NanoBiT luminescence; active compounds read low;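 active means Z-score of -3 or lower, scaled per plate to the spread of control and sample wells; inactive means z-score above -3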;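 further: negative z-score means lost luminescence so less FERM oligomerization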
Large screens that a line does not name were inactive.

O=C(CCn1c(=O)sc2ccccc21)Nc1nc2ccccc2s1	CYP2C9 inh 80 (no result: Pyk2 oligo antag)
Cc1cccc(NC(=O)CSc2nnc(CNC(=O)c3ccc(S(=O)(=O)N(C)C)cc3)n2-c2cccc(C)c2)c1	none (no result: CYP2C19 inh, CYP2C9 activ, CYP2C9 inh, CYP2C19 act)
CCOC(=O)C(Oc1ccc(=O)n(-c2ccccc2)n1)C(C)=O (stereo not drawn)	CYP2C19 inh 56
Cc1c(C(C)O)nnn1-c1nonc1N (stereo not drawn)	none
COc1ccc(/C=C2/SC(=O)N(CC(=O)Nc3cc(C)on3)C2=O)cc1OC	none (no result: CYP2C19 inh, CYP2C9 activ, CYP2C9 inh, CYP2C19 act)
Cc1cccc(N(C(=O)CCC(=O)Nc2cc(C)on2)C(C(=O)NC2CCCC2)c2ccncc2)c1 (stereo not drawn)	CYP2C19 inh 81.0, CYP2C9 inh 83.8
Cn1cnnc1SC(C(=O)Nc1ccc(F)cc1)c1ccccc1 (stereo not drawn)	none
COC(=O)Cc1cnc(NC(=O)C2C3CCC(C3)C2C(=O)O)s1 (stereo not drawn)	none
CCn1c(SCC(=O)OC2CCCCC2)nnc1-c1ccncc1	CYP2C19 inh 88
CCOC(=O)c1sc(N)nc1C(C)C	CYP2C19 inh 52
Cc1cc(C)c(S(=O)(=O)c2ccccc2C)c(OCC(C)(C)C)n1	none
COc1ccc(C(=O)Cn2nnc(-c3cccs3)n2)cc1	none
COc1ccc(NS(=O)(=O)c2ccc(NC(=O)c3ccc(N(C)S(C)(=O)=O)cc3)cc2)c(OC)c1	none (no result: CYP2C19 inh, CYP2C9 activ, CYP2C9 inh, CYP2C19 act)
COc1ccc(CCN2C(=O)CC(Sc3ncccc3C(=O)O)C2=O)cc1OC (stereo not drawn)	none
CCOc1ccc(CC(=O)NCc2cn3c(C)csc3n2)cc1	none (no result: Pyk2 oligo antag)
COc1ccc(Cn2nnnc2C(c2cc(OC)ccc2OC)N2CCC(C(N)=O)CC2)cc1 (stereo not drawn)	none
O=C(NCc1cccs1)C1CCN(S(=O)(=O)c2cccc3nsnc23)CC1	CYP2C9 activ 2.5
CCNC(=S)Nc1ccc(N(c2ccccc2)C(C)C)cc1	none
COc1cccc(C2=NOC(C(=O)NC3CCCCC3)C2)c1 (stereo not drawn)	CYP2C9 activ 2.9
CCOC(=O)COc1ccc(S(=O)(=O)Nc2cccc(SC)c2)cc1	CYP2C19 inh 88, CYP2C9 inh 78
CC1(C)Cc2c(sc3c4nnnn4c4nnnn4c23)CO1	none (no result: Pyk2 oligo antag)
CCc1ccccc1N1CC(C(=O)O)CC1=O (stereo not drawn)	none
CC(=O)N1CCN(C(=O)CSc2nc3c(cnn3-c3ccccc3)c(=O)[nH]2)CC1	none
Cc1cc(C(=O)COC(=O)c2ccccc2O)c(C)n1Cc1cccs1	CYP2C19 inh 57
O=C(CNS(=O)(=O)c1ccc(C(=O)N2CCCCC2)cc1)N1CCCCC1	none
NS(=O)(=O)c1ccc(N2N=C(c3ccccc3)CC2c2ccc(F)cc2)cc1 (stereo not drawn)	CYP2C9 inh 90
COc1ccc(S(=O)(=O)N2CCN(C3CCCCCCC3)CC2)cc1	none
NC(=O)COC(=O)CCCc1nc2ccccc2s1	none
CCCCN(NC(C)=O)c1nc(Cl)nc(NC(C)C)n1	none
CCOC(=O)N1CCC2(CC1)C(C#N)=C(N)Oc1c2sc2nc(C)cc(C)c12	none
CC(C)Cn1c(-c2ccccc2)nc2ccccc2c1=O	none
Cc1nn2c(c1-c1ccc(Cl)cc1)N=C(c1ccco1)CC2c1ccccc1 (stereo not drawn)	CYP2C9 inh 72.6
CC1CCc2c(sc(NC(=O)CSc3ncnc4c3cnn4-c3ccccc3Cl)c2C#N)C1 (stereo not drawn)	CYP2C9 inh 71.8
N#C/C(=C\c1cn[nH]c1-c1ccccc1)C(=O)NC1CCCCCC1	CYP2C9 activ 2
CN1CCN(c2ccc(S(=O)(=O)N3CCCCC3)cn2)CC1	Pyk2 oligo antag -3.9
Cc1csc(SCC(=O)Nc2ccc(Cl)cn2)n1	CYP2C19 inh 85.6, CYP2C9 inh 59.2
COc1ccc2oc(C(=O)c3ccccc3)c(N)c2c1	none (no result: Pyk2 oligo antag)
COc1cccc(NS(=O)(=O)c2ccc(Br)s2)c1	CYP2C19 inh 100, CYP2C9 inh 84
Cc1nn(-c2ccccc2)c(C)c1C(=O)OCC(=O)NC12CC3CC(CC(C3)C1)C2	CYP2C19 inh 68, Pyk2 oligo antag -3.1
Cc1cc(NC(=O)c2ccc3c(c2)C(=O)N(C2CCCCC2)C3=O)no1	none
c1cc2ccc3ccc(CN4CCOCC4)c4ccc(c1)c2c34	CYP2C19 inh 73.8
CCOC(=O)C1CCCCN1C(=O)CCc1c(C)nc2cc(-c3ccccc3)nn2c1C (stereo not drawn)	CYP2C19 inh 68, CYP2C9 inh 60 (no result: Pyk2 oligo antag)
C=C(C)C1CC=C(C)/C(=N/NC(=O)c2ccc(NC(=O)c3cccc(C)c3)cc2)C1 (stereo not drawn)	CYP2C19 inh 59.4, CYP2C9 inh 62.5
CCCCCCOC(=O)c1ccc(NC(=O)c2cc(OC)c(OC)c(OC)c2Br)cc1	CYP2C9 inh 64
Cc1noc(C)c1S(=O)(=O)N1CCN(Cc2ccc3c(c2)OCO3)CC1	none (no result: Pyk2 oligo antag)
COCCn1nnnc1C(c1cc2cc(OC)ccc2[nH]c1=O)N1CCC(Cc2ccccc2)CC1 (stereo not drawn)	none
Cc1cccc(-c2nnc3sc(-c4ccccc4C)nn23)c1	CYP2C19 inh 88.7, CYP2C9 inh 81.0
COc1ccc(C2(CNC(=O)/C=C/c3ccco3)CCCC2)cc1OC	CYP2C9 inh 52.9
Cc1ccc2nc(SCc3nnc(-c4cccs4)o3)[nH]c2c1	CYP2C9 inh 51
CCCC(=O)Nc1sc(C)c(C)c1C(=O)Nc1cccc(C)c1	none
O=C(CSCc1ccccc1Cl)Nc1ccc2c(c1)OCCO2	CYP2C9 inh 59.9
Cc1ccccc1S(=O)(=O)Cc1ccc(C(=O)N2CCN(c3ccc(F)cc3)CC2)o1	none
Cc1noc(C)c1S(=O)(=O)N1CCC(C(=O)NC2CCCc3ccccc32)CC1 (stereo not drawn)	none
O=S(=O)(c1ccccc1Cl)N1CCC(O)(c2ccc3c(c2)OCO3)CC1	CYP2C19 inh 97
COc1ccc(CCNc2oc(COc3ccc(Br)cc3)nc2C#N)cc1OC	CYP2C9 inh 51 (no result: Pyk2 oligo antag)
CCC(C)[C@H](NC(=O)Nc1ccc(C(C)=O)cc1)C(=O)OC (stereo partly drawn)	none
O/C(=C\Sc1nnc(Cc2ccccc2)o1)c1ccc(Br)cc1	CYP2C19 inh 79.4, CYP2C9 inh 92.6
NC(=O)C(c1ccc(Cl)cc1Cl)c1ncc(C(F)(F)F)cc1Cl (stereo not drawn)	CYP2C19 inh 88
O=C(CSc1ncccc1-c1nc2ccccc2[nH]1)N1CCN(c2ccccc2F)CC1	none
CN(c1ccccc1)S(=O)(=O)c1cccc(C(=O)N2CCN(c3ccccn3)CC2)c1	CYP2C19 inh 79, CYP2C9 inh 88
COc1ccccc1CNC(=O)CSc1nc2nc(C)cc(C)n2n1	none
CC(NC(=O)c1cc(-c2cccs2)on1)c1ccccc1 (stereo not drawn)	none
Cc1cccc2cc(CN(Cc3ccccc3)C(=O)c3cccc(F)c3)c(Cl)nc12	CYP2C9 inh 62
Cc1ccccc1OCC(=O)NCC1CCCO1 (stereo not drawn)	none
O=C1c2cccc(Cl)c2C(=O)c2c1cccc2N1CCCC1	none (no result: CYP2C19 inh, CYP2C9 activ, CYP2C9 inh, CYP2C19 act)
COCCN(CC(=O)NC1CCCCC1)C(=O)CSc1nc2ccccc2o1	CYP2C19 inh 92
CCN(CC)c1ncnc2sc(C(=O)N3CCN(c4ccccc4)CC3)c(C)c12	CYP2C9 inh 62.5
Cn1cc(Cl)c(C(=O)N2CCN(c3ncccn3)CC2)n1	none (no result: CYP2C19 inh, CYP2C9 activ, CYP2C9 inh, CYP2C19 act)
Cc1cccc2sc(NC(=O)CSCc3ccccc3)nc12	none
